# According to the supplement of paper PMC8728848:
# Many of the other results were omitted from the sample, so the strongest signals are more common in it than they were.
# B1: Mg1lysM (Mycosphaerella graminicola) (protein)
# chain: QRNPITITPQFDCGATNSQQYVARSGDTLTKIAQEIYHDVVGVCDIARANNLADPNRIDAGTPYTIPINCQTYDRNSCL
# Experiments:
# Assay in all cases: glycan array binding signal (z-score within array); higher = stronger binding
# Conditions in all cases: glycan notation: IUPAC condensed, linker removed
# [1] = molecular target: Fuc(a1-2)Gal(b1-3)GlcNAc(b1-3)Gal(b1-4)Glc
# In short: (§1)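 The Consortium for Functional Glycomics database supplied 3228 glycan arrays, of which those lacking an available protein sequence were dropped. The binding signal, a within-array Z-score, was averaged across arrays of the same protein sequence and across linkers. Negative scores can be read as non-binding.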
# [2] = molecular target: Fuc(a1-2)Gal(b1-3)[Fuc(a1-4)]GlcNAc(b1-3)[Gal(b1-4)GlcNAc(b1-6)]Gal(b1-4)Glc
# In short: as §1
# [3] = molecular target: Fuc(a1-2)Gal(b1-4)Glc
# In short: as §1
# [4] = molecular target: Fuc(a1-2)Gal(b1-4)GlcNAc(b1-3)Gal(b1-4)GlcNAc(b1-2)Man(a1-3)[Fuc(a1-2)Gal(b1-4)GlcNAc(b1-3)Gal(b1-4)GlcNAc(b1-2)Man(a1-6)]Man(b1-4)GlcNAc(b1-4)GlcNAc
# In short: as §1
# [5] = molecular target: Fuc(a1-2)Gal(b1-4)[Fuc(a1-3)]GlcNAc(b1-2)Man(a1-3)[Fuc(a1-2)Gal(b1-4)[Fuc(a1-3)]GlcNAc(b1-2)Man(a1-6)]Man(b1-4)GlcNAc(b1-4)[Fuc(a1-6)]GlcNAc
# In short: as §1
# [6] = molecular target: Fuc(a1-2)Gal3S(b1-4)GlcNAc
# In short: as §1
# [7] = molecular target: Fuc(a1-2)[GalNAc(a1-3)]Gal(b1-4)GlcNAc(b1-2)Man(a1-3)[Fuc(a1-2)[GalNAc(a1-3)]Gal(b1-4)GlcNAc(b1-2)Man(a1-6)]Man(b1-4)GlcNAc(b1-4)[Fuc(a1-6)]GlcNAc
# In short: as §1
# [8] = molecular target: Fuc(a1-3)[Gal3S(b1-4)]GlcNAc
# In short: as §1
# [9] = molecular target: Fuc(a1-4)GlcNAc
# In short: as §1
# [10] = molecular target: Gal(a1-3)Gal
# In short: as §1
# [11] = molecular target: Gal(a1-3)Gal(b1-3)[Fuc(a1-4)]GlcNAc(b1-2)Man(a1-3)[Gal(a1-3)Gal(b1-3)[Fuc(a1-4)]GlcNAc(b1-2)Man(a1-6)]Man(b1-4)GlcNAc(b1-4)GlcNAc
# In short: as §1
# [12] = molecular target: Gal(a1-4)Gal(b1-4)GlcNAc(b1-2)Man(a1-3)[Gal(a1-4)Gal(b1-4)GlcNAc(b1-2)Man(a1-6)]Man(b1-4)GlcNAc(b1-4)GlcNAc
# In short: as §1
# [13] = molecular target: Gal(a1-6)Glc
# In short: as §1
# [14] = molecular target: Gal(b1-3)Gal
# In short: as §1
# [15] = molecular target: Gal(b1-3)GlcNAc(b1-2)Man(a1-3)[GlcNAc(b1-4)][Gal(b1-3)GlcNAc(b1-2)Man(a1-6)]Man(b1-4)GlcNAc(b1-4)GlcNAc
# In short: as §1
# [16] = molecular target: Gal(b1-3)GlcNAc(b1-3)Gal(b1-4)GlcNAc(b1-2)[Gal(b1-3)GlcNAc(b1-3)Gal(b1-4)GlcNAc(b1-6)]Man(a1-6)[Gal(b1-3)GlcNAc(b1-3)Gal(b1-4)GlcNAc(b1-2)Man(a1-3)]Man(b1-4)GlcNAc(b1-4)[Fuc(a1-6)]GlcNAc
# In short: as §1
# [17] = molecular target: Gal(b1-3)GlcNAc(b1-6)[Gal(b1-3)]GalNAc
# In short: as §1
# [18] = molecular target: Gal(b1-4)GlcNAc(b1-2)Man(a1-6)Man(b1-4)GlcNAc(b1-4)GlcNAc
# In short: as §1
# [19] = molecular target: Gal6S(b1-4)GlcNAc
# In short: as §1
# [20] = molecular target: GalNAc(a1-3)GalNAc
# In short: as §1
# [21] = molecular target: GalNAc3S(b1-4)[Fuc(a1-3)]GlcNAc
# In short: as §1
# [22] = molecular target: Glc(a1-4)Glc(a1-4)Glc(a1-4)Glc
# In short: as §1
# [23] = molecular target: GlcA(b1-6)Gal
# In short: as §1
# [24] = molecular target: GlcNAc(a1-4)Gal(b1-4)GlcNAc(b1-3)Gal(b1-4)Glc
# In short: as §1
# [25] = molecular target: GlcNAc(b1-2)Man(a1-3)[GlcNAc(b1-2)Man(a1-6)]Man(b1-4)GlcNAc(b1-4)GlcNAc
# In short: as §1
# [26] = molecular target: GlcNAc(b1-2)[GlcNAc(b1-4)]Man(a1-3)[GlcNAc(b1-4)][GlcNAc(b1-2)[GlcNAc(b1-6)]Man(a1-6)]Man(b1-4)GlcNAc(b1-4)[Fuc(a1-6)]GlcNAc
# In short: as §1
# [27] = molecular target: GlcNAc(b1-3)Gal(b1-4)GlcNAc(b1-2)[GlcNAc(b1-3)Gal(b1-4)GlcNAc(b1-6)]Man(a1-6)[GlcNAc(b1-3)Gal(b1-4)GlcNAc(b1-2)Man(a1-3)]Man(b1-4)GlcNAc(b1-4)GlcNAc
# In short: as §1
# [28] = molecular target: GlcNAc(b1-3)Gal(b1-4)GlcNAc(b1-3)Gal(b1-4)GlcNAc(b1-3)Gal(b1-4)GlcNAc(b1-2)Man(a1-3)[GlcNAc(b1-3)Gal(b1-4)GlcNAc(b1-3)Gal(b1-4)GlcNAc(b1-3)Gal(b1-4)GlcNAc(b1-2)Man(a1-6)]Man(b1-4)GlcNAc(b1-4)[Fuc(a1-6)]GlcNAc
# In short: as §1
# [29] = molecular target: GlcNAc(b1-3)Man
# In short: as §1
# [30] = molecular target: GlcNAc(b1-4)GlcNAc(b1-4)GlcNAc
# In short: as §1
# [31] = molecular target: GlcNAc(b1-4)GlcNAc(b1-4)GlcNAc(b1-4)GlcNAc(b1-4)GlcNAc
# In short: as §1
# [32] = molecular target: GlcNAc(b1-4)GlcNAc(b1-4)GlcNAc(b1-4)GlcNAc(b1-4)GlcNAc(b1-4)GlcNAc
# In short: as §1
# [33] = molecular target: Kdn(a2-3)Gal(b1-4)[Fuc(a1-3)]GlcNAc
# In short: as §1
# [34] = molecular target: Neu5Ac(a2-3)Gal(b1-3)GlcNAc(b1-2)Man(a1-3)[GlcNAc(b1-4)][Neu5Ac(a2-3)Gal(b1-3)GlcNAc(b1-2)Man(a1-6)]Man(b1-4)GlcNAc(b1-4)GlcNAc
# In short: as §1
# [35] = molecular target: Neu5Ac(a2-3)Gal(b1-3)GlcNAc(b1-2)[Neu5Ac(a2-3)Gal(b1-3)GlcNAc(b1-4)]Man(a1-6)[Neu5Ac(a2-3)Gal(b1-3)GlcNAc(b1-2)Man(a1-3)]Man(b1-4)GlcNAc(b1-4)GlcNAc
# In short: as §1
# [36] = molecular target: Neu5Ac(a2-3)Gal(b1-3)[Fuc(a1-4)]GlcNAc
# In short: as §1
# [37] = molecular target: Neu5Ac(a2-3)Gal(b1-4)GlcNAc(b1-2)Man(a1-3)[GlcNAc(b1-4)][Neu5Ac(a2-3)Gal(b1-4)GlcNAc(b1-2)Man(a1-6)]Man(b1-4)GlcNAc(b1-4)GlcNAc
# In short: as §1
# [38] = molecular target: Neu5Ac(a2-3)Gal(b1-4)GlcNAc(b1-6)[Neu5Ac(a2-3)Gal(b1-3)]GalNAc
# In short: as §1
# [39] = molecular target: Neu5Ac(a2-3)Gal(b1-4)GlcNAc6S
# In short: as §1
# [40] = molecular target: Neu5Ac(a2-6)Gal(b1-4)GlcNAc(b1-2)Man(a1-3)[GlcNAc(b1-2)Man(a1-6)]Man(b1-4)GlcNAc(b1-4)GlcNAc
# In short: as §1
# [41] = molecular target: Neu5Ac(a2-6)Gal(b1-4)GlcNAc(b1-3)Gal(b1-4)GlcNAc(b1-3)GalNAc
# In short: as §1
# [42] = molecular target: Neu5Ac(a2-6)Gal(b1-4)GlcNAc(b1-3)GalNAc
# In short: as §1
# [43] = molecular target: Neu5Ac(a2-6)GalNAc(b1-4)GlcNAc
# In short: as §1
# [44] = molecular target: Neu5Ac(a2-6)GlcNAc(b1-4)GlcNAc(b1-4)GlcNAc
# In short: as §1
# [45] = molecular target: Neu5Ac(b2-6)GalNAc
# In short: as §1
# [46] = molecular target: Neu5Gc(a2-3)Gal(b1-3)GlcNAc
# In short: as §1
# [47] = molecular target: Neu5Gc(a2-8)Neu5Gc(a2-6)Gal(b1-4)GlcNAc
# In short: as §1
binder,measurement,setting,value
B1,glycan array binding signal (z-score),[1],-0.073
same,glycan array binding signal (z-score),[2],-0.074
same,glycan array binding signal (z-score),[3],-0.06
same,glycan array binding signal (z-score),[4],-0.081
same,glycan array binding signal (z-score),[5],0.076
same,glycan array binding signal (z-score),[6],-0.038
same,glycan array binding signal (z-score),[7],-0.079
same,glycan array binding signal (z-score),[8],-0.075
same,glycan array binding signal (z-score),[9],-0.078
same,glycan array binding signal (z-score),[10],-0.086
same,glycan array binding signal (z-score),[11],-0.048
same,glycan array binding signal (z-score),[12],-0.061
same,glycan array binding signal (z-score),[13],-0.075
same,glycan array binding signal (z-score),[14],-0.061
same,glycan array binding signal (z-score),[15],0.125
same,glycan array binding signal (z-score),[16],0.02
same,glycan array binding signal (z-score),[17],-0.054
same,glycan array binding signal (z-score),[18],-0.083
same,glycan array binding signal (z-score),[19],-0.051
same,glycan array binding signal (z-score),[20],0.308
same,glycan array binding signal (z-score),[21],0.01
same,glycan array binding signal (z-score),[22],-0.073
same,glycan array binding signal (z-score),[23],-0.062
same,glycan array binding signal (z-score),[24],-0.084
same,glycan array binding signal (z-score),[25],-0.057
same,glycan array binding signal (z-score),[26],-0.071
same,glycan array binding signal (z-score),[27],-0.06
same,glycan array binding signal (z-score),[28],-0.081
same,glycan array binding signal (z-score),[29],-0.057
same,glycan array binding signal (z-score),[30],16.5
same,glycan array binding signal (z-score),[31],11.9
same,glycan array binding signal (z-score),[32],7.47
same,glycan array binding signal (z-score),[33],-0.081
same,glycan array binding signal (z-score),[34],-0.076
same,glycan array binding signal (z-score),[35],0.149
same,glycan array binding signal (z-score),[36],-0.096
same,glycan array binding signal (z-score),[37],-0.076
same,glycan array binding signal (z-score),[38],-0.062
same,glycan array binding signal (z-score),[39],-0.075
same,glycan array binding signal (z-score),[40],-0.054
same,glycan array binding signal (z-score),[41],-0.091
same,glycan array binding signal (z-score),[42],-0.076
same,glycan array binding signal (z-score),[43],0.004
same,glycan array binding signal (z-score),[44],4.06
same,glycan array binding signal (z-score),[45],-0.076
same,glycan array binding signal (z-score),[46],-0.04
same,glycan array binding signal (z-score),[47],-0.072
